Experimental data taken from PubChem BioAssay (NCI).
The panel holds about 83,000 compounds, 20% with a hit somewhere; the sample as a whole holds those more often.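 Values shown are percent growth following 48 h exposure of cells in 96-well plates to a single concentration of compound; below 10 was considered active.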 Activity calls are given as the source filed them.

These compounds were tested on HL-60(TB) leukemia (assay: NCI-60 one-dose screen, 48 h (100 = growth as untreated, 0 = no growth, -100 = all killed)). Conditions: 10 µM unless noted.

| Structure (SMILES) | growth |
| --- | --- |
| COc1ccc(-c2nsc3c2NC(=O)CC3c2cccc(OC)c2)cc1 (configuration not stated) | 6.13% (active) |
| COc1ccc(-c2nc3c(N)c(CO)c(C)nc3o2)cc1 | 98.3% (inactive) |
| CCOC(=O)C1=C(C)NC(=O)NC1c1cc(=O)oc2ccc(C)cc12 (configuration not stated) | 97.6% (inactive) |
| COc1cc(C2C(C#N)=C(c3c[nH]c4ccccc34)Nc3nc(N)[nH]c(=O)c32)cc(OC)c1OC (configuration not stated) | 42.1% (inactive) |
| NS(=O)(=O)c1ccc(N2N=C(c3cccs3)CC2c2ccccc2O)cc1 (configuration not stated) | -25.9% (active) |
| CCCCCCCC/C=C/CCCCCCCCC1=NCCN1CCO | 8.59% (active) |
| Ic1ccccc1-c1ccccc1 | 81.2% (inactive) |
| Nc1nc(Nc2ccc(F)cc2)nn1C(=O)c1cc(Cl)ccc1Cl | 65.1% (inactive) |
| Cc1ccc(Cc2cnc(NC(=O)/C=C/c3cccc(C)c3)s2)cc1 | -15.4% (active) |
| c1ccc(Nc2nc(-c3ccccn3)cs2)nc1 | 1.61% (active) |
| Cn1ccnc1C(=O)/C=C/c1ccc(C(=O)Nc2ccccc2O)cc1 | 0.702% (active) |
| O=Nc1ccc(NC(=O)Nc2ccc([N+](=O)[O-])cc2)cc1 | 89.8% (inactive) |
| COc1ccc(C(=O)/C=C/c2ccc(OCc3ccccc3)c(OC)c2)cc1OC | 48.8% (inactive) |
| C#CCOC(=O)/C=C/c1cn(-c2ccccc2)nc1-c1ccc(OC)cc1 | 110% (inactive) |
| O=C(O)C1CCC(=O)N1C(=O)OCc1ccccc1 (configuration not stated) | 84.1% (inactive) |
| CCNc1nc(O)c(/C=C2\C=Nc3ncccc32)s1 | -22.4% (active) |
| C[n+]1ccc(CCc2c[nH]c3ccccc23)cc1 | 90.6% (inactive) |
